This assay relates to HepG2. Put plainly: GSK_TCMDC: Percent inhibition of human HepG2 cell line. Test compounds present at 10uM. It counts as functional.
In the case of `COc1ccc(CN(C)CCCOc2ccc(NC(=O)c3cccc4c(=O)c5cccc(C)c5[nH]c34)cc2)cc1OC`, the Inhibition is on record as 3%.
The same measure for `COc1ccc(C(=O)N2CCN(c3ccc([N+](=O)[O-])c(NC4CC4)c3)CC2)cc1Br`: 6%.
`COc1ccc(-c2cc3nc4c(c(NCCCn5ccnc5)n3n2)CCCC4)cc1` gave an Inhibition of 5%.
With `CCOc1ncccc1CN1CCC(N2CCc3cc(NC(=O)c4cc(C)on4)ccc32)C1` (stereo not given), the Inhibition amounted to 0%.
Take `CC(=O)c1c[nH]c2ccc(/C=C/C(=O)NC3CCC(CCN4CCc5ccc(C#N)cc5CC4)CC3)cc12.Cl` (stereo not given): the Inhibition came out at 11%.
With `COc1ccc(C(=O)Nc2ccc(-c3nc4cc(C)ccc4[nH]3)cc2)cc1OC`, the Inhibition is reported as 70%.
As for `CCN(CC)CCN(Cc1ccc(-c2ccc(C(F)(F)F)cc2)cc1)C(=O)Cn1c(CCc2cc(F)cc(F)c2F)nc(=O)c2ccccc21.O=C(O)C(O)C(O)C(=O)O`, the figure is 36%; as for `Cl.O=C(NCCCCN1CCC(O)(c2ccc(Cl)cc2)CC1)c1ccc(Br)cc1`, 41%.
The same measure for `O=C(/C=C/c1ccc(Cl)c(Cl)c1)NCCC(CN1CCC(c2c[nH]c3ccccc23)CC1)c1ccccc1` (stereo not given): 84%; for `CCCOc1c(CCNCCCCNCCc2ccc3ccccc3c2OCCC)ccc2ccccc12.CS(=O)(=O)O`: 100%.
Regarding `Cc1noc(-c2ccc(O)cc2O)c1-c1ccc2c(c1)OCCCO2`, the Inhibition was 8%.
As for `O=C(c1cccc(-c2noc(C(F)(F)F)n2)c1)N1CCN(c2ccncc2)CC1`, the figure is 14%; as for `NC1CCCN(Cc2cccc(-c3ccc(-c4nc5cc(F)ccc5[nH]4)cc3)c2)C1.O=C(O)C(F)(F)F` (stereo not given), 40%; as for `CC(C)(C)c1ccc(CN2CCC(CNC(=O)c3cc(-c4ccccc4F)cs3)C2)cc1.O=C(O)C(F)(F)F` (stereo not given), 46%.
As for `COc1cccc(NC(=O)Cn2c(C)c(C#N)c3ccccc32)c1`, the figure is 16%; as for `Cc1ccc2nc(-c3ccc(C(=O)NC4CCN(Cc5ccccc5)CC4)cc3)[nH]c2c1C`, 22%; as for `O=C(c1cc2cccc([N+](=O)[O-])c2[nH]1)N1CCC(CCN2CCC(c3c[nH]c4ccccc34)CC2)CC1`, 45%.
The same measure for `Cc1cc(Nc2ccc(Cl)cc2)n2nc(C(F)(F)F)nc2n1`: 5%; for `CC1CN(CC(O)Cn2c3ccc(Br)cc3c3cc(Br)ccc32)CC(C)O1` (stereo not given): 0%; for `Cc1cc(O)c(CNC2CCCCC2)cc1C.Cl`: 6%.
As for `O=C(Nc1cccc(CN2CCN(C(=O)c3cccc(F)c3)CC2)c1)c1ccco1.O=C(O)C(F)(F)F`, the Inhibition stood at 7%.
The same measure for `Oc1ccc(CCNc2nc(N/N=C/c3ccc(Cl)cc3)nc(N3CCNCC3)n2)cc1`: 14%; for `Cc1cc(N2CCN(CC3CCN(C)CC3)CC2)nc(Nc2ccc(Cl)cc2)n1`: 20%; for `Cl.c1ccc(Oc2ccc(Nc3ccnc4c(-c5ccccn5)cccc34)cc2)cc1`: 31%.
As for `COCc1nc(-c2ccccc2)nc(N2CCN(C(=O)NC(C)C)CC2)c1Cc1ccccc1F`, the figure is 35%; as for `CN1CCCN(Cc2cccc(-c3ccc(CNC(=O)c4cccc(Cl)c4)c(F)c3)c2)CC1.O=C(O)C(F)(F)F`, 56%.
As for `COc1cc(Nc2ncc3c(C)nc(-c4cccc(Nc5ccc(CN6CCS(=O)(=O)CC6)cc5)c4)n3n2)cc(OC)c1OC`, the figure is 2%; as for `Cl.ON=C1CCc2cc(-c3[nH]c(-c4cccc(OCCNCc5ccc(F)cc5)c4)nc3-c3ccncc3)ccc21`, 76%.
Compound `Clc1cc(Nc2ccnc3ccc(Br)cc23)ccc1Oc1ccc(Cl)c2ccccc12` had an Inhibition of 6%.
Compound `COc1ccc(CC2(CO)CCN(Cc3ccc(O)c(Cl)c3)CC2)cc1` gave an Inhibition of 0%.
Compound `CCCCCC(C)N/C(=N/c1ccccc1Br)Nc1ccc([N+](=O)[O-])cc1O` (stereo not given) gave an Inhibition of 0%.
As for `Cl.N#Cc1ccc2c(c1)CN(CCCCNC(=O)c1ccc(-c3ccccc3)cc1)CC2`, the figure is 0%.
`O=C(NC1CCN(c2ncc(C(F)(F)F)cc2Cl)CC1)c1cccs1` returned an Inhibition of 15%.
In turn, `CCCNCc1ccc(-c2ccc(CN(Cc3ccc4c(c3)OCO4)C(=O)Cc3cccnc3)cc2)nc1.O=C(O)C(F)(F)F` displayed an Inhibition of 16%.
As for `COc1cccc(NC(=O)c2ccc(NCCCN3CCC(C)CC3)c([N+](=O)[O-])c2)c1`, the figure is 9%.
The same measure for `Cc1cc(C=C(P(=O)(OC(C)C)OC(C)C)P(=O)(OC(C)C)OC(C)C)c2ccccc2c1O`: 15%.
The same measure for `Cc1cccc(Cn2c(Cc3ccccc3)nnc2Sc2ccc([N+](=O)[O-])c(C#N)c2)c1`: 17%; for `O=C(Nc1cccc(CN2CCCN(Cc3ccc(O)cc3)CC2)c1)c1ccc2ccccc2c1.O=C(O)C(F)(F)F`: 20%; for `Cc1ccccc1CCNC(=O)c1ccc(N2CCN(c3ccncc3)CC2)nc1.O=C(O)C(F)(F)F`: 10%.
`CCNc1cc(C)nc(Nc2ccc(NC(=O)c3ccco3)cc2)n1` yielded an Inhibition of 24%.

By Inhibition is commonly meant the share of the control response that was lost under treatment. The low end stands for a response near the control, the high end for a response far below the control.

Source of the values: ChEMBL document CHEMBL1157539, “Thousands of chemical starting points for antimalarial lead identification” (Nature, 2010).
